# The list is not random: actives were taken first. Their share in the collection is about 2.4%.
# M1 antag: human M1 muscarinic receptor antagonists, primary screen, CHO-K1 cells, Fluo-8 calcium fluorescence, 1536-well. Muscarinic acetylcholine receptor M1 (Homo sapiens), P11229. CHO-K1 hM1, ACh EC80 antagonist. inhibition, % at 3 µM. hit rate 1.3% among 360,000;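 active = percent inhibition above its own plate's cutoff, namely the mean of that plate's compound wells plus 3 SD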;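 also: peak over basal fluorescence ratio during 140 s after agonist addition; 0% = ACh EC80 plus DMSO and 100% = DMSO alone without agonist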
# Target sequence (P11229 whole entry, looked up): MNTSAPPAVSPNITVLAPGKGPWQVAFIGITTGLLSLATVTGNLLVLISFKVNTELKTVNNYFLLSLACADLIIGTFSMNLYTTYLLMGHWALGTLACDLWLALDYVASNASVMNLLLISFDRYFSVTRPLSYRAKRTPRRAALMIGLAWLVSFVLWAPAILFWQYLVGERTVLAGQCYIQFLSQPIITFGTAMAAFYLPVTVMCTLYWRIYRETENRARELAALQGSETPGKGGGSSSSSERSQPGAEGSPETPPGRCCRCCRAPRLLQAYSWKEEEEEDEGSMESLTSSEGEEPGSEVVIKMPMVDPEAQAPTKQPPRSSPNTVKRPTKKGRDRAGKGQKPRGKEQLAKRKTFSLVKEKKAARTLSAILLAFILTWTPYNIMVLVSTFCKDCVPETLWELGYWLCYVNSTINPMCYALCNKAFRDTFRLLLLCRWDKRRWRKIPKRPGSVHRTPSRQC
# CHO-K1 Ca antag: nonselective inhibitor or artifact in parental CHO-K1 cells | ATP-induced calcium, Fluo-8 fluorescence | inhibition, % at 3 µM | hit rate 0.6% among 360,000;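 active = inhibition above a per-plate cutoff, the plate's mean sample inhibition plus 3 SD, cut at about 24% in these data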;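 also: 0% = DMSO plus EC80 ATP and 100% = DMSO alone without ATP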
# M1 PAM: human M1 muscarinic receptor positive allosteric modulators, primary screen, CHO-K1 cells, Fluo-8 calcium fluorescence, 1536-well; Muscarinic acetylcholine receptor M1 (Homo sapiens), P11229; CHO-K1 hM1, ACh EC20; 0% = ACh EC20, 100% = maximal ACh; activation, % at 3 µM; hit rate 0.088% among 360,000; AID 588819, 2011; in the data active = activation above about 19%, passing the limit was not always enough
# M1 ag parental: counter-screen for M1 agonists: effect in parental CHO-K1 cells; AID 602248, 2012; Fluo-8 calcium fluorescence; scaled to maximal ATP response, vehicle zero; activation, % at 3 µM; hit rate 0.48% among 360,000; in the data active = activation above about 15%;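 also: untransfected CHO-K1 host cells lacking M1 receptor as counterscreen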
# CHO-K1 Ca PAM: nonselective calcium activators in parental CHO-K1 cells, primary screen, counter-screen for M1 PAM project, cell-based, Fluo-8 calcium fluorescence, full deck, 1536-well; ATP EC20; 0% at ATP EC20, 100% at ATP max; activation, % at 3 µM; hit rate 0.02% among 360,000;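 active = activation above the run cutoff, the mean activation of all test compounds plus 3 SD, cut at about 40% in these data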;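 also: peak over basal fluorescence ratio in a 140 s read after ATP addition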
# M1 ag: human M1 muscarinic receptor agonists, primary screen, Fluo-8 calcium fluorescence, CHO-K1 cells, HTS. activation, % at 3 µM. hit rate 0.33% among 360,000. CHO-K1 hM1, agonist mode; 0% DMSO, 100% acetylcholine EC100;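 active = activation above the run's mean compound activation plus 3 SD, cut at about 16% in these data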;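 also: peak over basal fluorescence ratio within a 140 s kinetic read after compound addition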
# * marks the source's active call; other numbers are inactive results.
SMILES,M1 antag,CHO-K1 Ca antag,M1 PAM,M1 ag parental,CHO-K1 Ca PAM,M1 ag
CCOC(=O)C1CCCN(C(=O)Cc2ccc(C)cc2)C1 (configuration not stated),-8,-9,6,4,8,1
COC(=O)[C@H](Cc1c[nH]c2ccccc12)NC(=O)CCCc1c[nH]c2ccccc12,0,3,2,16*,12,2
CCOC(=O)C1CCCN(c2c(C(=O)c3ccccc3)cnc3ccc(OC)cc23)C1 (configuration not stated),51*,-16,-29,4,61*,62*
Cc1ccc2nc(C)c(CN3CCN(c4ccc([N+](=O)[O-])cc4Cl)CC3)n2c1,37*,23,-20,10,-20,-6
CC1CCN(CC(=O)N2CCCc3c2c(=O)oc2ccc(OCc4ccccc4)cc32)CC1,49*,-1,-23,-1,17,-6
COc1cc(C(=O)N2CCN(Cc3ccc4c(c3)OCO4)CC2)c([N+](=O)[O-])cc1OC,-10,-11,7,0,-4,-2
COC(=O)C1=C(C)N=C2SCCC(=O)N2C1c1ccc(C(=O)OC)cc1 (configuration not stated),-9,-19,-3,0,19,-12
CC(Oc1ccccc1)C(=O)N1CCc2ccccc2C1 (configuration not stated),-10,-15,5,1,10,-10
Cc1nn(C)c(C(=O)N/N=C/c2ccccc2)c1[N+](=O)[O-],21*,23,-23,0,-6,-6
Cc1cccc(C2=NN(c3ccc(Br)cc3)[C@@H](C(=O)N3CCOC3=O)[C@@H]2c2ccc([N+](=O)[O-])cc2)c1,-10,-7,3,0,3,-3
Cc1cccc(C)c1OCC(=O)Nc1nnc(C2CCCO2)s1 (configuration not stated),-10,12,9,0,-10,-6
COCCCN1C(=O)C(CC(=O)NCCc2ccccn2)CC(C(=O)N2CCOCC2)=C1C (configuration not stated),-12,-7,10,1,8,2
Cc1cc(C)c2[nH]c(=O)c(C(c3nnnn3Cc3ccc4c(c3)OCO4)N3CCC(C)CC3)cc2c1 (configuration not stated),-34,-5,-2,0,7,0
O=C(NNC(=O)c1ccccc1O)c1ccc(Cl)c(S(=O)(=O)N2CCc3ccccc32)c1,38*,40*,-5,10,-11,2
CCOc1cccc(C(=O)NC(=S)Nc2ccc(N3CCN(CC)CC3)cc2)c1,81*,0,-35,2,23,-16
Cc1[nH]c2ccccc2c1/C=N/Nc1ccc([N+](=O)[O-])cc1,35*,34*,-10,21*,0,16*
CCN1CCN(Cc2ccc(NC(=O)CC3Oc4ccc(C)cc4NC3=O)cc2)CC1 (configuration not stated),40*,6,-33,0,1,-14
COc1ccc(C(=O)Nc2nnc(C3=COCCO3)o2)cc1OC,-2,-12,3,0,12,-2
CSc1cccc(NC(N)=O)c1,-6,1,4,0,3,-3
CCCc1nc2n[nH]c(N)c2c2c1COC(C)(C)C2,8,0,-6,0,10,-2
CCOc1ccc(C(=O)COC(=O)CN2C(=O)NC3(CCCCC3C)C2=O)cc1 (configuration not stated),-8,-8,16,5,4,5
Cc1ccccc1N=C(NO)c1cccnc1,-11,-6,5,1,-14,0
CN(CC(=O)Nc1ccc(Cl)c(Cl)c1)CC(=O)N1CCCCCC1,71*,11,-29,3,-3,-6
NC(=O)C1CCN(C(=O)COc2ccc3c4c(c(=O)oc3c2)CCCC4)CC1,-2,3,-2,1,13,-9
COc1ccc(-c2c[n+]3c(n2-c2ccccc2)CCCCC3)cc1,7,-3,-1,0,16,-11
